Holding throughout (experiment): NCI-60 one-dose screen, 48 h (100 = growth as untreated, 0 = no growth, -100 = all killed)
One test relates to T-47D breast. The settings on record: 10 µM unless noted.
The next test relates to BT-549 breast. To be noted: 10 µM unless noted.
A further test concerns MDA-MB-435 melanoma. The settings on record: 10 µM unless noted.
A further test relates to SW-620 colon. The settings on record: 10 µM unless noted.
In the next test the test system is MCF7 breast. To be noted: 10 µM.
The test system of the next test is HCT-116 colon. To be noted: 10 µM unless noted.
The next test concerns HCC-2998 colon. The settings on record: 10 µM unless noted.
A further test concerns KM12 colon. The settings on record: 10 µM unless noted.

Molecules are shown by their SMILES. Values joined by “and” are separate entries in the source; they are usually repeats but may differ in a detail not shown here. Equal entries are not always repeated. Compounds without any hit were thinned out: in the full panel of roughly 83,000, 20% have a hit.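 Plates (96-well) were seeded with cells, treated with compound at one concentration, and incubated for 48 hours before percent growth was determined.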 Unmarked numbers belong to inactive results. Active and inactive are the calls of the source. How the source made its calls: active means growth percent below 10; inactive means the rest.

Turning to `O=C1c2cccnc2-c2nccc3c2c1nc1cc(Br)ccc13`, the growth in the test on T-47D breast was -34.3% (active) and -63.8% (active); with BT-549 breast it was -73.9% (active) and -67.8% (active); with MDA-MB-435 melanoma, -68.4% (active) and -94.5% (active); in the test on SW-620 colon it was -63.4% (active) and -74.8% (active); in the test with MCF7 breast, -41.9% (active) and -57.8% (active); in the test on HCT-116 colon, -81.5% (active) and -68.7% (active). The growth with HCC-2998 colon was -100% (active) and -82.7% (active); in the test with KM12 colon it was -96.7% (active) and -76.7% (active).

As for `Cc1c2ccccc2c(C)c2c1ccc1ccccc12`, the growth was 65.3% in the test with T-47D breast; 98.8% in the test with BT-549 breast; 92% with MDA-MB-435 melanoma; 99.9% in the test with SW-620 colon; 32.2% in the test with MCF7 breast; 81.3% in the test on HCT-116 colon. The growth in the test with HCC-2998 colon is 104%; in the test with KM12 colon it was 89.3%.

Take `CNC(=O)N/N=C/c1ccc([N+](=O)[O-])o1`: the growth was 104% with T-47D breast; 110% in the test with BT-549 breast; 121% in the test with MDA-MB-435 melanoma; 105% with SW-620 colon; 95.3% in the test with MCF7 breast; 94.8% in the test on HCT-116 colon. Further, the growth in the test with HCC-2998 colon is 106%; in the test on KM12 colon, 92.2%.

Regarding `COC(=O)[C@@]12OC[C@]34[C@H]([C@@H](O)[C@@H]1O)[C@@]1(C)[C@H](O)C(=O)C=C(C)[C@@H]1C[C@H]3OC(=O)C(OC(C)=O)[C@@H]24` (stereo partly specified), the growth is -20.5% (active) in the test on T-47D breast; -53.1% (active) in the test on BT-549 breast; -81.2% (active) with MDA-MB-435 melanoma; -38.2% (active) in the test on SW-620 colon; -19.2% (active) with MCF7 breast; -54.1% (active) in the test with HCT-116 colon. Besides, the results for the growth in the test with HCC-2998 colon and with KM12 colon were -75.8% (active) and -57.8% (active), respectively.

For the compound `C=C(Cl)C(=NC(C)(C)C)Nc1ccccc1C`, the growth was 64% in the test on T-47D breast; 102% with BT-549 breast; 32.2% in the test with MDA-MB-435 melanoma; 66.6% with MCF7 breast; 66.5% in the test on HCT-116 colon; 113% in the test on HCC-2998 colon. In the test with KM12 colon, the growth was 80.9%.

`O[C@H]1[C@H]2c3cc4c(cc3CN3CCC(=C[C@@H]1O)[C@H]23)OCO4`: the growth in the test on T-47D breast is 34.5%; in the test on BT-549 breast, 71.2%; with MDA-MB-435 melanoma, 32.5%; with MCF7 breast it was 11.7%; with HCT-116 colon, 13.5%; in the test with HCC-2998 colon it was 18.9%. Also, the growth in the test with KM12 colon was 21.2%.

`O=C(/C=C\c1ccccc1)N1c2ccccc2CC1c1c[nH]c2ccccc12` (stereo unspecified): the growth in the test with T-47D breast is 23.4%; in the test with BT-549 breast it was 88.6%; in the test with MDA-MB-435 melanoma it was 83.8%; with SW-620 colon, 78.2%; with MCF7 breast it was 66.2%; with HCT-116 colon it was 23.1%. The growth in the test on KM12 colon is 64.4%.

As for `O=[N+]([O-])c1ccc(N=Nc2ccc(O)cc2O)cc1`, the growth in the test with T-47D breast is 27.4%; with BT-549 breast it was 64.5%; with MDA-MB-435 melanoma, 10.1%; with MCF7 breast, 26%; in the test with HCT-116 colon, 17.5%; in the test with HCC-2998 colon, 31.6%. For the same compound, the growth with KM12 colon is 64.3%.

`CCCCCCCCCCCCCCCCN(CC)CC`: the growth is 2.05% (active) in the test with T-47D breast; -36.8% (active) with BT-549 breast; -80.8% (active) in the test with MDA-MB-435 melanoma; -69.1% (active) in the test on SW-620 colon; -68.6% (active) in the test on MCF7 breast; -52.5% (active) with HCT-116 colon. Also, in the test with KM12 colon, the growth was -57% (active).

As to `Cc1ccc2c(ccc3c[n+]4c5ccccc5ccc4n32)c1`, the growth was -24.7% (active) in the test on T-47D breast; -2.45% (active) with BT-549 breast; -27.5% (active) in the test with MDA-MB-435 melanoma; 0.326% (active) in the test on MCF7 breast; 7.17% (active) with HCT-116 colon; -34.9% (active) in the test on HCC-2998 colon. Also, in the test with KM12 colon, the growth is -8.63% (active).

Consider `Oc1c(Br)c(Br)c(O)c(Br)c1Br`, for which the growth with T-47D breast was 25.2%; with BT-549 breast, 95.3%; in the test with MDA-MB-435 melanoma it was 106%; with SW-620 colon, 8.91% (active); in the test on MCF7 breast, 67%; in the test on HCT-116 colon, 96.2%. The growth with KM12 colon is 110%.

Regarding `COc1ccccc1/C=C\C(=O)c1ccccc1`, the growth with T-47D breast is 81.9%; with BT-549 breast, 83.2%; in the test on MDA-MB-435 melanoma it was 46.4%; with MCF7 breast, 5.24% (active); with HCT-116 colon it was 22%; in the test with HCC-2998 colon, 97%. In addition, in the test with KM12 colon, the growth is 29.5%.

As to `CCOC(=O)/C(=C\c1ccc(-c2ccccc2)cc1)C(C)=O`, the growth in the test with T-47D breast was 105%; in the test on BT-549 breast it was 98.8%; in the test on MDA-MB-435 melanoma, 98.9%; in the test on SW-620 colon it was 101%; with MCF7 breast, 93.3%; in the test on HCT-116 colon, 103%. For the same compound, in the test on KM12 colon, the growth was 104%.

Take `OC(CNc1ccnc2cc(Cl)ccc12)CNc1ccnc2cc(Cl)ccc12`: the growth with T-47D breast is 9.13% (active); with BT-549 breast it was 85.2%; in the test with MDA-MB-435 melanoma it was -43.6% (active); in the test with MCF7 breast, 18.5%; with HCT-116 colon, 5.7% (active); in the test on HCC-2998 colon, 46.1%. Further, the growth in the test on KM12 colon is 44.5%.

`O=C(/C=C/C=C/c1ccccc1)c1ccco1`: the growth in the test with T-47D breast was 67.5%; in the test on BT-549 breast, 113%; in the test on MDA-MB-435 melanoma it was 92.8%; with SW-620 colon, 62.4%; with MCF7 breast it was 26.1%; with HCT-116 colon, 36.3%. Besides, the growth in the test on KM12 colon is 86.8%.

For the compound `CC(C)c1ccc2nc3ccc(C(=O)NCCN4CCN(c5ccccc5)CC4)cn3c(=O)c2c1`, the growth in the test with T-47D breast was 28.5%; in the test with BT-549 breast it was 51.3%; in the test on MDA-MB-435 melanoma it was 58.7%; in the test with SW-620 colon, 87.4%; in the test with MCF7 breast, 58.8%; with HCT-116 colon it was 53.6%. In addition, the growth in the test on KM12 colon is 67.2%.

The values are drawn from PubChem BioAssay (NCI).
